Assay [1] can be described thus: inhibitors of TNFa-induced NFkB p65 translocation, primary screen, imaging, HUVEC, MLSMR starter and 10KST1 sets (AID 438;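 active = inhibition above 20% together with a positive visual image hit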;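 note: compound added about 3h40 before a 20 min TNFalpha stimulation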;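 for inhibition: signal is the nuclear over cytoplasmic p65 intensity ratio per well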). Conditions: HUVEC TNFa-induced p65 nuclear translocation; cell count: measured here: nuclei count (cytotoxicity indicator), at 2.08 µM; inhibition: at 2 µM, stronger effect = higher value, 0% TNFa-plus-vehicle, 100% no-TNFa wells.
A short description of assay [2]: inhibitors of mutant huntingtin aggregation, primary screen, imaging, exon1htt(103Q)mCFP cells, high-content imaging (AID 483;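 active = visual image review flags a hit and inhibition of aggregation exceeds 20%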;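 note: compound exposure lasted 3 days before fixation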;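 for nuclei count: percent of the per-plate median nuclei count of sample wells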). Particulars: exon1htt(103Q)mCFP cell line, aggregate imaging, at 2 µM; inhibition of aggregation: stronger effect = higher value; nuclei count: measured here: cell count, toxicity.
A short description of assay [3]: inhibitors of E-selectin induction by TNFa, primary screen, imaging, HUVEC, immunofluorescence, MLSMR starter and 10KST1 sets (AID 487;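 active = visually confirmed hit in the image check and inhibition above 20%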;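 for inhibition: signal is fraction of cell area covered by stained E-selectin grains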;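 for nuclei count: 100% = median nuclei count of all wells on the same plate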). Conditions: HUVEC TNFalpha-induced E-selectin immunofluorescence imaging, at 2 µM; inhibition: stronger effect = higher value; nuclei count: measured here: cell number, toxicity.
The target in assay [4] is Voltage-gated potassium channel subunit beta-2 (Rattus norvegicus) (UniProt P62483). Description: KvBeta enzyme negative modulators, primary screen, biochemical, NADPH fluorescence (AID 622;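 active = fluorescence slope higher than the sample average by over 3 SD, cut at about -0.22 in these data, passing the limit was not always enough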;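 note: slope of raw intensity against log time taken from 70 to 1610 s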). Conditions: recombinant KvBeta, 4-cyanobenzaldehyde reduction, at 10 µM, stronger effect = higher value.
Assay [5] shares this target. Description: KvBeta positive modulators, primary screen, biochemical, NADPH fluorescence (AID 623;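 active = NADPH fluorescence slope more negative than the mean of all samples by about 3 SD, 99.7% confidence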;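 note: fluorescence intensity change per second fitted from 20 to 320 s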). Particulars: Recombinant KvBeta, NADPH fluorescence decrease slope, 10 min; at 10 µM; stronger effect = lower value.
Assay [6] has as its target Alpha-2C adrenergic receptor (Homo sapiens) (UniProt P18825). Description: modulators of alpha2C/GIRK thallium flux, primary screen, cell-based, HEK293 alpha2C/GIRK1/2 (AID 624;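 active = fluorescence slope after compound addition differing from the mean of all screened samples at 99.7% confidence, in either direction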;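 note: slope of fluorescence ratio to pre-addition baseline per second over 15 to 24 s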). Particulars: thallium flux BTC fluorescence, at 10 µM, actives lie on both sides.
A short description of assay [7]: inhibitors of Sendai virus-induced IRF3 signaling, primary screen, TLR/RLR signaling modifier project, cell-based, Sendai virus stimulus, luciferase, 10K MLSCN set (AID 602276).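 Note: firefly luciferase from ISG56 promoter only with Renilla not read in this screen; 0% = Sendai virus plus DMSO and 100% = medium plus DMSO without virus.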 Particulars: HEK293 RL24 IRF3 luciferase reporter, at 10 µM, stronger effect = higher value.
Assay [8] can be described thus: inhibitors of poly I:C-induced TLR3 signaling, primary screen, cell-based, poly I:C stimulus, luciferase, 10K MLSCN set (AID 602277;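 active = inhibition of the reporter signal at or above 50%; inactive = inhibition below 50%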). Particulars: HEK293-TLR3 RL24 IRF3 luciferase reporter, at 10 µM, stronger effect = higher value. (Reporter assays use an easily measured gene product as a stand-in for the process of interest.)

The source made the active and inactive calls.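 Rule for the calls, unless noted: active = inhibition at or above 50% at 10 µM; inactive = inhibition below 50%.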

As a reminder, the inhibition is the change of the read-out against control, counted positive when it falls.

Chain of Alpha-2C adrenergic receptor (Homo sapiens) (P18825 whole entry, looked up): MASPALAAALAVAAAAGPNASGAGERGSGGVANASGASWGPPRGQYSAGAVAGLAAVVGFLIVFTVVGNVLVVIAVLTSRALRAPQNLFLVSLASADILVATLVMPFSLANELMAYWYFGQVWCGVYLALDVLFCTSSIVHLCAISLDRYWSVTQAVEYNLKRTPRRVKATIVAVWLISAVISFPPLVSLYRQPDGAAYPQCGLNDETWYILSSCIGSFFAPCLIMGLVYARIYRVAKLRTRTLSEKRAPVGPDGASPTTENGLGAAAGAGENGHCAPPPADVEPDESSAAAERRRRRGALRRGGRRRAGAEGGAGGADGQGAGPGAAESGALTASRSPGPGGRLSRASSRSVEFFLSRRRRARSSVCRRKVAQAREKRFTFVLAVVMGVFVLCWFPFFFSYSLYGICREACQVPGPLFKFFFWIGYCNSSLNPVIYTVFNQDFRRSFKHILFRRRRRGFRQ
Chain of Voltage-gated potassium channel subunit beta-2 (Rattus norvegicus) (P62483 whole entry, looked up): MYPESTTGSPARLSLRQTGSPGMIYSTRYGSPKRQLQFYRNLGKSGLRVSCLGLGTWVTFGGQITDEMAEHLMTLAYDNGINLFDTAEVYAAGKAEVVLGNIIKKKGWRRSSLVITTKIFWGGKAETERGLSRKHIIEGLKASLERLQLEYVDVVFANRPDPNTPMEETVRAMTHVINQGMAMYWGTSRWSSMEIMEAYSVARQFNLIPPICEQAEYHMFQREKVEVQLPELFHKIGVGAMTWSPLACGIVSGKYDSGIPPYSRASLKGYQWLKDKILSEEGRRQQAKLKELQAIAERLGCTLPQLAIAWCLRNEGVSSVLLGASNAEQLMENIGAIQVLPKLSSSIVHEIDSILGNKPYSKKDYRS

On to `COC(=O)c1ccc(C(=O)OC)c(NC(=O)Nc2ccc3c(c2)OCO3)c1`, for which, in assay [1], the cell count is 279. The inhibition in assay [1] is -7.1% (inactive); in assay [3], -15.8% (inactive); in assay [7] it was -24.9% (inactive); in assay [8] it was -44.2% (inactive). For the same compound, in assay [2], the inhibition of aggregation is 2.1% (inactive). For the same compound, the nuclei count in assay [2] turned out to be 94.2%; in assay [3], 95.1%. In assay [4], the fluorescence slope was -0.417 (inactive). For the same compound, the NADPH fluorescence slope in assay [5] is 7.6e-06 (inactive). Moreover, the slope in assay [6] was 0.00311 (inactive).
Regarding `CC(C)COC(=O)C(C#N)c1nc2ccccc2nc1N1CCN(Cc2ccccc2)CC1` (stereo not given), in assay [1], the cell count was found to be 296. The inhibition in assay [1] is 4.2% (inactive); in assay [3], 17.8% (inactive); in assay [7], 14.6% (inactive); in assay [8] it was 7.75% (inactive). For the same compound, in assay [2], the inhibition of aggregation was 3.4% (inactive). The figures for the nuclei count in assay [2] and in assay [3] were 91.2% and 87%, respectively. The fluorescence slope in assay [4] is -0.425 (inactive). Further, the NADPH fluorescence slope in assay [5] was 8.1e-06 (inactive). Moreover, in assay [6], the slope was 0.00589 (inactive).
As to `Cc1nnc(NC(=O)c2ccccc2F)s1`, in assay [1], the cell count is 421. Further, the inhibition in assay [1] is 6% (inactive); in assay [3] it was 6.9% (inactive); in assay [7], -6.19% (inactive); in assay [8], -17.6% (inactive). In addition, the inhibition of aggregation in assay [2] is 14.2% (inactive). The results for the nuclei count in assay [2] and in assay [3] were 103% and 125%, respectively. Further, the fluorescence slope in assay [4] is -0.614 (inactive). Also, in assay [5], the NADPH fluorescence slope was 5.1e-06 (inactive). The slope in assay [6] is 0.00652 (inactive).
For the compound `C(/CCc1ccccc1)=N\n1cnnc1`, in assay [1], the cell count was determined as 312. The inhibition is 18.4% (inactive) in assay [1], 17.1% (inactive) in assay [3], 5.76% (inactive) in assay [7] and 0.464% (inactive) in assay [8]. The inhibition of aggregation in assay [2] is -7% (inactive). Further, the nuclei count was 109% in assay [2] and 105% in assay [3]. In assay [4], the fluorescence slope was -0.628 (inactive). Besides, the NADPH fluorescence slope in assay [5] is -5.3e-05 (inactive). In addition, the slope in assay [6] is 0.00355 (inactive).
For `COc1ccc(OC)c(S(=O)(=O)Nc2ccc(O)c3ccccc23)c1`, the cell count in assay [1] was found to be 382. For the same compound, the inhibition in assay [1] was -10.1% (inactive); in assay [3] it was -13.9% (inactive); in assay [7], 14.9% (inactive); in assay [8] it was 53.2% (active). The inhibition of aggregation in assay [2] was -0.8% (inactive). For the same compound, the nuclei count is 93% in assay [2] and 114% in assay [3]. In assay [4], the fluorescence slope is -0.416 (inactive). The NADPH fluorescence slope in assay [5] was -6.5e-05 (inactive). The slope in assay [6] is 0.00306 (inactive).
With `Cn1cc(Cl)c(C(=O)N(Cc2ccccc2)c2ccccn2)n1`, the cell count in assay [1] is 623. For the same compound, the inhibition in assay [1] was 8.3% (inactive); in assay [3], -5.2% (inactive); in assay [7], -18.3% (inactive); in assay [8], 0.52% (inactive). For the same compound, the inhibition of aggregation in assay [2] was -6.5% (inactive). Moreover, the nuclei count is 102% in assay [2] and 117% in assay [3]. Besides, the fluorescence slope in assay [4] was -0.584 (inactive). The NADPH fluorescence slope in assay [5] was -3.1e-06 (inactive). The slope in assay [6] was 0.00695 (inactive).
`Cc1cc(C)c2c(n1)nn1c(NCCCN3CCOCC3)cc(C)nc21`: the cell count in assay [1] was determined as 484. The inhibition is -4.5% (inactive) in assay [1], -19.1% (inactive) in assay [3], 8.42% (inactive) in assay [7] and 21.2% (inactive) in assay [8]. Besides, in assay [2], the inhibition of aggregation was 11.5% (inactive). In addition, the nuclei count in assay [2] was 119%; in assay [3] it was 114%. Also, the fluorescence slope in assay [4] is -0.509 (inactive). The NADPH fluorescence slope in assay [5] was -1.9e-05 (inactive). In addition, the slope in assay [6] is 0.00545 (inactive).
`CSCC[C@@H](Nc1nc(-c2ccccc2)nc2c1oc1ccccc12)C(=O)O`: the cell count in assay [1] stood at 322. Besides, the inhibition is 1.9% (inactive) in assay [1], -92.1% (inactive) in assay [3], 4.35% (inactive) in assay [7] and 41% (inactive) in assay [8]. The inhibition of aggregation in assay [2] was -20.9% (inactive). In addition, the figures for the nuclei count in assay [2] and in assay [3] were 83.4% and 123%, respectively. Besides, in assay [4], the fluorescence slope was -0.442 (inactive). Also, in assay [5], the NADPH fluorescence slope was 9.3e-06 (inactive). Besides, the slope in assay [6] was 0.00719 (inactive).
Turning to `O=c1c2cc3ccccc3n2cnn1Cc1ccccc1F`, the cell count in assay [1] amounted to 345. In addition, the inhibition in assay [1] was -8.5% (inactive); in assay [3] it was -105% (inactive); in assay [7], -21.7% (inactive); in assay [8] it was -7.8% (inactive). For the same compound, the inhibition of aggregation in assay [2] was 29.9% (inactive). For the same compound, the nuclei count was determined as 89.6% in assay [2] and 108% in assay [3]. The fluorescence slope in assay [4] is -0.51 (inactive). Besides, in assay [5], the NADPH fluorescence slope is 3.1e-05 (inactive). Besides, the slope in assay [6] was 0.00758 (inactive).
Take `Cc1ccc(CCP(=O)(O)CN2CCOCC2)cn1`: the cell count in assay [1] stood at 380. In addition, the inhibition in assay [1] is 5.9% (inactive); in assay [3], 4.3% (inactive); in assay [7], -1.89% (inactive); in assay [8], 33.2% (inactive). In assay [2], the inhibition of aggregation was -2.2% (inactive). Also, the nuclei count in assay [2] worked out at 100%; in assay [3] it was 95.2%. The fluorescence slope in assay [4] was -0.437 (inactive). Besides, the NADPH fluorescence slope in assay [5] was 3.3e-05 (inactive). Further, the slope in assay [6] was 0.00662 (inactive).

The values above are taken from PubChem BioAssay.
